From PubChem BioAssay
Calls of active or inactive are those of the source.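 Rule for the calls, unless noted: active = compounds lowering colon cancer cell viability after pretreatment blocking the GSK3B kinase; inactive = the rest.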

What was measured:
[1] = stimulators of nuclear beta-catenin in C2C12, primary screen, imaging, WNT3A-conditioned medium, mouse C2C12, NPC library (AID 1117326; in the data active = nuclear beta-catenin stimulation mostly above about 4.2%, no sharp cut-off; inactive = mostly below about 10%; note: reference of the scale not given here); conditions: stronger effect = higher value
[2] = stimulators of insulin release from INS-1E, primary screen, cell-based, 5 mM glucose, NPC library (AID 1117329;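 active = compound raises insulin release from rat beta cells at 5 mM glucose, no numeric limit stated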; note: reference of the scale not given here); conditions: rat INS-1E insulin secretion, at 10 µM, stronger effect = higher value
[3] = growth inhibition of GSK3B-pretreated HCT116 cells – cell-based, CellTiter-Glo, 0.2 to 20 µM (AID 1117336); conditions: HCT116 viability after GSK3B inhibitor, at 20 µM, stronger effect = higher value
[4] = inhibition of endothelial tube formation, primary screen, imaging, VEGF stimulated, CD31 staining, tube area, NPC library (AID 1117340;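 active = compound that reduces growth-factor-driven endothelial tube area in a mixed cell culture, no cutoff stated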); conditions: VEGF-stimulated ADSC/ECFC co-culture, at 10 µM, stronger effect = higher value
[5] = glucagon-like peptide 1 release enhancers, primary assay, NCI-H716 cell line, NPC library (AID 1117341;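 active = compound raises GLP1 secretion from the human gut endocrine cells, with no numeric limit stated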; note: reference of the scale not given here); conditions: NCI-H716 cells, at 10 µM, stronger effect = higher value
[6] = HCT116 colon cancer cell growth inhibition, primary screen, CellTiter-Glo luminescence, NPC library (AID 1117342;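 active = compounds that lower survival of HCT116 colon cancer cells in the luminescence readout, no numeric limit stated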); conditions: at 20 µM (top of the series)
[7] = CellTiter-Glo luminescent readout of SW480 viability loss, NPC library primary (AID 1117343;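 active = compounds that lower viability of the colon cancer cells in the luminescence readout, with no numeric limit stated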); conditions: CellTiter-Glo luminescence; at 20 µM (top of the series)
[8] = decreased DLD-1 cellular survival, CellTiter-Glo luminescent readout, NPC compound collection, primary HTS (AID 1117346;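 active = compounds that lower survival of DLD-1 colon cancer cells in the luminescence readout, no cutoff given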); conditions: DLD-1 viability, CellTiter-Glo luminescence; at 20 µM (top of the series)

ClCCCN1CCN(c2cccc(Cl)c2)CC1
inactive: nuclear beta-catenin stimulation ([1]; at 10 µM) -0.9% | insulin secretion stimulation [2] 1.1% | viability decrease [3] 15% | tube area decrease [4] -11.1% | GLP1 secretion stimulation [5] 1.5% | inhibition of viability [6] 42.8% | viability decrease (inhibition) [7] 26.2%
active: viability decrease (inhibition) [8] 50.1%
-2.6%: nuclear beta-catenin stimulation ([1]; stimulation, at 2 µM)

C[C@@]12CCCCC[C@@H](Cc3ccc(O)cc31)[C@H]2N
inactive: nuclear beta-catenin stimulation ([1]; at 10 µM) -0.5% | insulin secretion stimulation [2] 11.2% | viability decrease [3] -4.1% | tube area decrease [4] 8.5% | GLP1 secretion stimulation [5] -2.3% | inhibition of viability [6] 13.4% | viability decrease (inhibition) [7] 6.4% | viability decrease (inhibition) [8] -12.5%
0.1%: nuclear beta-catenin stimulation ([1]; stimulation, at 2 µM)

CC(C)(C)NC[C@H](O)c1ccc(O)cc1Cl
inactive: nuclear beta-catenin stimulation ([1]; at 10 µM) 0.3% | insulin secretion stimulation [2] 7.2% | viability decrease [3] 13.2% | tube area decrease [4] -4.4% | GLP1 secretion stimulation [5] 5.5% | inhibition of viability [6] 35.7% | viability decrease (inhibition) [7] 37.1% | viability decrease (inhibition) [8] 8.8%
-0.2%: nuclear beta-catenin stimulation ([1]; stimulation, at 2 µM)

N[C@@H](Cc1ccc(Oc2cc(I)c(O)c(I)c2)c(I)c1)C(=O)O
inactive: nuclear beta-catenin stimulation ([1]; at 10 µM) 0.6% | insulin secretion stimulation [2] 2.2% | viability decrease [3] 48.2% | tube area decrease [4] 34.7% | GLP1 secretion stimulation [5] -3.9% | inhibition of viability [6] 39.6% | viability decrease (inhibition) [7] 36.1% | viability decrease (inhibition) [8] -13.1%
-0.5%: nuclear beta-catenin stimulation ([1]; stimulation, at 2 µM)

COC(=O)c1cncn1C(C)c1ccccc1 (centres undefined)
inactive: nuclear beta-catenin stimulation ([1]; at 10 µM) -0.2% | insulin secretion stimulation [2] 1% | viability decrease [3] 1.8% | tube area decrease [4] -14.8% | GLP1 secretion stimulation [5] 1.6% | inhibition of viability [6] -8.6% | viability decrease (inhibition) [7] 24.4% | viability decrease (inhibition) [8] 20.5%
0.1%: nuclear beta-catenin stimulation ([1]; stimulation, at 2 µM)

NCC(O)c1cccc(O)c1 (centres undefined)
inactive: nuclear beta-catenin stimulation ([1]; at 10 µM) -0.9% | insulin secretion stimulation [2] 0.5% | viability decrease [3] -15% | tube area decrease [4] -16.5% | GLP1 secretion stimulation [5] 2.9% | inhibition of viability [6] 4.5% | viability decrease (inhibition) [7] 4.3% | viability decrease (inhibition) [8] 5.4%
0.5%: nuclear beta-catenin stimulation ([1]; stimulation, at 2 µM)

CCC1(c2ccccc2)C(=O)N(COC)C(=O)N(COC)C1=O
0.4%: nuclear beta-catenin stimulation ([1]; stimulation, at 2 µM)
active: viability decrease [3] 83.5% | inhibition of viability [6] 96.3% | viability decrease (inhibition) [7] 89.5% | viability decrease (inhibition) [8] 62.9%
inactive: nuclear beta-catenin stimulation ([1]; at 10 µM) 0.6% | insulin secretion stimulation [2] 0.35% | tube area decrease [4] 4% | GLP1 secretion stimulation [5] 1.4%

CCN(CC)Cc1nccn1-c1ccc([N+](=O)[O-])cc1C(=O)c1ccccc1Cl
-0.2%: nuclear beta-catenin stimulation ([1]; stimulation, at 2 µM)
inactive: nuclear beta-catenin stimulation ([1]; at 10 µM) -1.2% | insulin secretion stimulation [2] 7.4% | viability decrease [3] -3% | tube area decrease [4] 2.7% | GLP1 secretion stimulation [5] -0.3% | inhibition of viability [6] 28.5% | viability decrease (inhibition) [7] 39.7% | viability decrease (inhibition) [8] 0%

CN1C2CCC(C)(C)C1CC(OC(=O)C(O)(c1cccs1)c1cccs1)C2 (centres undefined)
-0.6%: nuclear beta-catenin stimulation ([1]; stimulation, at 2 µM)
inactive: nuclear beta-catenin stimulation ([1]; at 10 µM) -1.7% | insulin secretion stimulation [2] 5.6% | viability decrease [3] 8% | tube area decrease [4] 4.7% | GLP1 secretion stimulation [5] -0.7% | inhibition of viability [6] 27.8% | viability decrease (inhibition) [7] 37.2% | viability decrease (inhibition) [8] 27.7%

CN1CCc2cc(Cl)c(O)cc2[C@H]2c3ccccc3CC[C@@H]21
2.3%: nuclear beta-catenin stimulation ([1]; stimulation, at 2 µM)
active: insulin secretion stimulation [2] 20.2%
inactive: nuclear beta-catenin stimulation ([1]; at 10 µM) 1.9% | viability decrease [3] 16.1% | tube area decrease [4] 24.1% | GLP1 secretion stimulation [5] 5.5% | inhibition of viability [6] 28.5% | viability decrease (inhibition) [7] 46.5% | viability decrease (inhibition) [8] 21.2%

CC(C)C(Br)C(=O)NC(N)=O (centres undefined)
1%: nuclear beta-catenin stimulation ([1]; stimulation, at 2 µM)
inactive: nuclear beta-catenin stimulation ([1]; at 10 µM) 0.6% | insulin secretion stimulation [2] -0.4% | viability decrease [3] -0.05% | tube area decrease [4] 1.7% | GLP1 secretion stimulation [5] -0.8% | inhibition of viability [6] -3% | viability decrease (inhibition) [7] 4.9% | viability decrease (inhibition) [8] 1%

CN1CCC(O)(c2ccc(F)cc2)C(C(=O)c2ccc(F)cc2)C1 (centres undefined)
1.6%: nuclear beta-catenin stimulation ([1]; stimulation, at 2 µM)
inactive: nuclear beta-catenin stimulation ([1]; at 10 µM) 20.8% | insulin secretion stimulation [2] 5% | viability decrease [3] -1.23% | tube area decrease [4] 18% | GLP1 secretion stimulation [5] 4.8% | inhibition of viability [6] 4.35%
active: viability decrease (inhibition) [7] 87% | viability decrease (inhibition) [8] 72.8%

CCS(=O)(=O)C(C)(C)S(=O)(=O)CC
1.4%: nuclear beta-catenin stimulation ([1]; stimulation, at 2 µM)
inactive: nuclear beta-catenin stimulation ([1]; at 10 µM) -0.7% | insulin secretion stimulation [2] -0.1% | viability decrease [3] 2.1% | tube area decrease [4] -6.6% | GLP1 secretion stimulation [5] -1.4% | inhibition of viability [6] -17.9% | viability decrease (inhibition) [7] -3.1% | viability decrease (inhibition) [8] -0.85%

COCC(=O)N(c1c(C)cccc1C)C(C)C(=O)OC (centres undefined)
inactive: nuclear beta-catenin stimulation ([1]; at 10 µM) 0.1% | insulin secretion stimulation [2] -1.7% | viability decrease [3] -0.7% | tube area decrease [4] -6.8% | GLP1 secretion stimulation [5] 1.9% | inhibition of viability [6] -27% | viability decrease (inhibition) [7] 1.1% | viability decrease (inhibition) [8] 8.85%
0.5%: nuclear beta-catenin stimulation ([1]; stimulation, at 2 µM)

CCC1(c2ccccc2)CCC(=O)NC1=O (centres undefined)
0.1%: nuclear beta-catenin stimulation ([1]; stimulation, at 2 µM)
inactive: nuclear beta-catenin stimulation ([1]; at 10 µM) 0.3% | insulin secretion stimulation [2] -2.9% | viability decrease [3] -12.8% | tube area decrease [4] -0.6% | GLP1 secretion stimulation [5] 2.8% | inhibition of viability [6] -2.8% | viability decrease (inhibition) [7] 49.4% | viability decrease (inhibition) [8] 6.55%

CN1CCC(N(Cc2ccccc2)c2ccccc2)CC1
inactive: nuclear beta-catenin stimulation ([1]; at 10 µM) 0.1% | insulin secretion stimulation [2] 14.1% | viability decrease [3] 24.8% | tube area decrease [4] -0.1% | GLP1 secretion stimulation [5] 14.3% | inhibition of viability [6] 41.7% | viability decrease (inhibition) [7] 48.7% | viability decrease (inhibition) [8] 23.2%
-3%: nuclear beta-catenin stimulation ([1]; stimulation, at 2 µM)
